From PubChem BioAssay AID1159580 (chemical genetic matrix, 2015)
Several values for one entry are separate records, joined by “and”; a condition that tells them apart may be missing. Equal entries are not always repeated. Hit rate of the full screen: of about 5,500 compounds, about 2,000 (36%) were called active. Roughly 18% stayed inconclusive and do not appear here. Rule as the data show it: active = normalized growth mostly below about 0.91 (no sharp cut-off); inconclusive = no clear call, values can overlap the other calls; inactive = mostly above about 0.92. The list shows a part of the results.

Test: chemical genetic growth profiling, strain panel (AID 1159580);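 also: tested at 20 µM; growth read once vehicle control cultures reached saturation at 30 °C; 1 = growth at the plate median or of vehicle wells; lower values mean less growth of the strain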
Settings: S. cerevisiae deletion strains, growth OD

Measured: normalized growth

O=C(O)/C=C/C=C/c1ccccc1
0.985 (inactive) and 0.23 (active): locus YJL095W, strain BCK1, stronger effect = lower value
active: locus YAL021C, strain ccr4, stronger effect = lower value 0.827 | locus YAL026C, strain drs2, stronger effect = lower value 0.783 | locus YAL030W, strain snc1, stronger effect = lower value 0.826 | locus YBL061C, strain skt5, stronger effect = lower value 0.826 | locus YBR009C, strain hhf1, stronger effect = lower value 0.83 | locus YBR023C, strain chs3, stronger effect = lower value 0.811 | locus YBR171W, strain sec66, stronger effect = lower value 0.83 | locus YBR231C, strain swc5, stronger effect = lower value 0.804 | locus YBR279W, strain paf1, stronger effect = lower value 0.833 | locus YCL011C, strain gbp2, stronger effect = lower value 0.814 | locus YCL016C, strain dcc1, stronger effect = lower value 0.836 | locus YCL069W, strain vba3, stronger effect = lower value 0.789 | locus YCR088W, strain abp1, stronger effect = lower value 0.764 | locus YDL005C, strain med2, stronger effect = lower value 0.875 | locus YDL040C, strain nat1, stronger effect = lower value 0.861 | locus YDL185W, strain tfp1, stronger effect = lower value 0.818 | locus YDR001C, strain nth1, stronger effect = lower value 0.793 | locus YDR069C, strain doa4, stronger effect = lower value 0.863 | locus YDR137W, strain rgp1, stronger effect = lower value 0.539 | locus YDR159W, strain sac3, stronger effect = lower value 0.596 | locus YDR297W, strain sur2, stronger effect = lower value 0.816 | locus YDR318W, strain mcm21, stronger effect = lower value 0.91 | locus YDR334W, strain swr1, stronger effect = lower value 0.746 | locus YDR335W, strain msn5, stronger effect = lower value 0.766 | locus YDR392W, strain spt3, stronger effect = lower value 0.624 | locus YDR502C, strain sam2, stronger effect = lower value 0.914 | locus YEL003W, strain gim4, stronger effect = lower value 0.836 | locus YEL037C, strain rad23, stronger effect = lower value 0.816 | locus YEL061C, strain CIN8 (second series), stronger effect = lower value 0.763 | locus YER015W, strain faa2, stronger effect = lower value 0.866 | locus YER016W, strain bim1, stronger effect = lower value 0.816 | locus YER110C, stronger effect = lower value 0.887 | locus YER111C, strain swi4, stronger effect = lower value 0.774 | locus YER155C, strain BEM2 (second series), stronger effect = lower value 0.636 | locus YER155C, strain BEM2, stronger effect = lower value 0.899 | locus YFR010W, strain ubp6, stronger effect = lower value 0.803 | locus YGL078C, strain dbp3, stronger effect = lower value 0.806 | locus YGL086W, strain mad1, stronger effect = lower value 0.927 | locus YGL167C, strain pmr1, stronger effect = lower value 0.837 | locus YGL173C, strain kem1, stronger effect = lower value 0.804 | locus YGL227W, strain vid30, stronger effect = lower value 0.761 | locus YGL240W, strain doc1, stronger effect = lower value 0.629 | locus YGL253W, strain hxk2, stronger effect = lower value 0.772 | locus YGR252W, strain gcn5, stronger effect = lower value 0.727 | locus YHR013C, strain ard1, stronger effect = lower value 0.767 | locus YHR027C, strain rpn1, stronger effect = lower value 0.87 | locus YHR079C, strain IRE1, stronger effect = lower value 0.238 | locus YHR094C, strain hxt1, stronger effect = lower value 0.917 | locus YHR142W, strain chs7, stronger effect = lower value 0.713 | locus YIL125W, strain kgd1, stronger effect = lower value 0.786 | locus YIR030C, strain dcg1, stronger effect = lower value 0.914 | locus YJL092W, strain hpr5, stronger effect = lower value 0.79 | locus YJL095W, strain BCK1 (second series), stronger effect = lower value 0.847 | locus YJL115W, strain asf1, stronger effect = lower value 0.762 | locus YJL129C, strain trk1, stronger effect = lower value 0.629 | locus YJL154C, strain vps35, stronger effect = lower value 0.808 | locus YJL164C, strain tpk1, stronger effect = lower value 0.8 | locus YJL166W, strain qcr8, stronger effect = lower value 0.813 | locus YJL168C, strain set2, stronger effect = lower value 0.929 | locus YJL187C, strain SWE1, stronger effect = lower value 0.825
inactive: locus YBR021W, strain FUR4, stronger effect = lower value 0.862 | locus YBR229C, strain ROT2, stronger effect = lower value 0.983 | locus YCL029C, strain bik1, stronger effect = lower value 0.952 | locus YDL035C, strain GPR1, stronger effect = lower value 0.964 | locus YDL074C, strain BRE1, stronger effect = lower value 0.924 | locus YDL101C, strain DUN1, stronger effect = lower value 0.979 | locus YDL134C, strain PPH21, stronger effect = lower value 0.97 | locus YDL192W, strain arf1, stronger effect = lower value 0.922 | locus YDR101C, strain arx1, stronger effect = lower value 0.938 | locus YDR150W, strain NUM1, stronger effect = lower value 0.966 | locus YDR162C, strain NBP2, stronger effect = lower value 0.943 | locus YDR195W, strain ref2 1.01 | locus YDR388W, stronger effect = lower value 0.931 | locus YEL061C, strain CIN8, stronger effect = lower value 0.977 | locus YER167W, strain BCK2, stronger effect = lower value 0.974 | locus YGL248W, strain PDE1, stronger effect = lower value 0.973 | locus YGR135W, strain pre9, stronger effect = lower value 0.916 | locus YGR229C, strain SMI1, stronger effect = lower value 0.993 | locus YHR079C, strain IRE1 (second series), stronger effect = lower value 0.927 | locus YHR129C, strain ARP1, stronger effect = lower value 0.96 | locus YHR200W, strain rpn10, stronger effect = lower value 0.949 | locus YIL066C, strain RNR3, stronger effect = lower value 0.996 | locus YIL073C, strain SPO22, stronger effect = lower value 1.05 | locus YJL134W, strain LCB3, stronger effect = lower value 0.975 | locus YJL187C, strain SWE1 (second series), stronger effect = lower value 0.975 | locus YJR043C, strain POL32, stronger effect = lower value 0.968
0.967 (inactive) and 0.21 (active): locus YHR030C, strain SLT2, stronger effect = lower value
